This is an account of results in PubChem BioAssay (NCI).

Molecules are shown by their SMILES. Compounds without any hit were thinned out: in the full panel of roughly 83,000, 20% have a hit.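 Interpretation: 100, growth as untreated; towards 0, rising growth inhibition; 0, no net growth; 0 to -100, cell death. Compounds scoring below 10 were considered active.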 A number with no mark means an inactive call. Active and inactive are the calls of the source.

In the first assay the test system is SW-620 colon. The assay can be described thus: NCI-60 one-dose screen, 48 h (100 = growth as untreated, 0 = no growth, -100 = all killed). Conditions: 10 µM.
Turning to `Nc1nc(Nc2ccc(Cl)cc2)n(Cc2cccc(Br)c2)n1`, the growth is -16.5% (active).
On to `COc1ccc(N(C)c2cc(C#N)nc3ccccc23)cc1N`, for which the growth is 19%.
The same measure, in the same setting: as for `CCOc1ccc(Nc2nc3ccccc3nc2Nc2ccc(OCC)cc2)cc1`, the figure is 75.5%; as for `NS(=O)(=O)c1ccc(NC(=O)CSc2ccc(-c3ccccc3)nn2)c(Br)c1`, 99.5%.
Same read-out and setting: the value for `COc1ccc(OC)c(/C=N/NC(=O)c2ccc3nc(-c4ccc(Cl)cc4)[nH]c3c2)c1` was 92%; that for `N#Cc1c(NC(=O)c2ccc(C(F)(F)F)cc2)sc2c1CCC(=O)C2` was -63% (active); that for `COc1ccc(-c2cc(-c3cc(C(=O)c4ccc(Br)cc4)n4ccc(C)cc34)nc(N)c2C#N)cc1` was 92.3%.
With `CN1C(=O)N(C)C2SC(N/N=C/c3cccs3)=NC21` (stereo unspecified), the growth is 15.4%.
On the same count and under the same terms, the value for `CN1CCN(Cc2ccc(NC(=O)c3cncc(C#Cc4cnc5ccc(N[C@@H]6CCOC6)nn45)c3)cc2C(F)(F)F)CC1` was -41.9% (active); that for `COc1cc(C2CC(c3ccc(C)cc3)=Nc3c(N)nc(N)nc3N2)ccc1Oc1nc(Nc2ccc(F)cc2)nc(N(C)C)n1` (stereo unspecified) was 58.8%.
Still for that read-out and setting: the value for `CC1=C2C(=C[C@@](C)(CO)[C@@H]2O)/C(=N\N)[C@](C)(O)C12CC2` was -9.56% (active); that for `Cc1ccc(NCC(=O)Nn2c(COc3ccccc3)nc3ccccc3c2=O)cc1` was 95.1%; that for `CN1C(=O)/C(=C/c2nccs2)SC1=S` was 92.5%.
Take `Cc1ccc2nc(-c3ccc(-c4nnc(SCC(=O)Nc5ccc(Cl)cc5)o4)cc3)[nH]c2c1`: the growth is 3.49% (active).
As to `O=C1Nc2cc(Cl)ccc2/C1=C/c1cccc(OCc2ccccc2)c1`, the growth was 8.71% (active).
On to `CCOc1ccc(/C=N/NC(=O)Cn2nc(Cc3ccccc3)c3onc(C)c3c2=O)cc1`, for which the growth is 43.3%.
Take `O=C(CSc1nnc(-c2c[nH]c3ccccc23)n1-c1ccccc1)Nc1ccc(C(=O)/C=C/c2ccc(Cl)cc2)cc1`: the growth was 90.4%.
The same measure, in the same setting: the value for `Oc1ccc(/C=C2\CCCc3cc4ccc(O)cc4[o+]c32)c(O)c1` was 20.5%; that for `CCCSc1nc(NC2CC2)c(C#N)c(-c2ccc(OC)cc2)n1` was 105%.
The same measure, in the same setting: as for `COc1ccc(/C=C/C(=O)c2ccc(NC(=O)CN3C(=O)NC(C)(c4ccccc4)C3=O)cc2)cc1` (stereo unspecified), the figure is 88.8%.
The same measure, in the same setting: the value for `Brc1ccc(/C=N/Nc2ncnc3sc4c(c23)CCN(Cc2ccccc2)C4)cc1` was 35%; that for `CC1(c2ccccc2)NC(=O)N(CC(=O)Nc2ccc(C(=O)/C=C/C=C/c3ccccc3)cc2)C1=O` (stereo unspecified) was 48.3%.
Take `O=C(c1ccc(Cl)cc1)C1[C@H](c2ccccc2Br)[C@@H](c2ccccc2)NC12C(=O)Nc1ccc(Cl)cc12` (stereo partly specified): the growth was 8.7% (active).
The same measure, in the same setting: the value for `COc1ccc2nc(Cl)c(-c3cc(-c4ccccc4)nc(=S)[nH]3)cc2c1` was 78.9%; that for `CC(=O)Oc1ccccc1C(=O)Oc1ccc(C(=O)/C=C/c2ccncc2)cc1` was 6.33% (active); that for `c1ccc(C(=C(c2ccc(OCCN3CCCCC3)cc2)c2ccc(OCCN3CCCCC3)cc2)C2CCCC2)cc1` was -62.6% (active).
On the same count and under the same terms, the value for `CCCCSc1nc(Nc2ccc(/C(C)=N/NC(N)=S)cc2)c(C#N)c(-c2ccc(OC)cc2)n1` was 97.2%; that for `COc1ccc(C(=O)Nc2ccc(-c3ccc4c(c3)NC(=O)/C4=C\c3ccc[nH]3)cc2)cc1` was -14.7% (active); that for `COc1cccc(/C=C2\N=C(C)N(CCc3ccc(S(N)(=O)=O)cc3)C2=O)c1` was 105%.
For the compound `COc1ccc(-c2nc(-c3ccccc3)c(-c3ccccc3)n2-c2ccc(S(=O)(=O)Nc3ncccn3)cc2)cc1OC`, the growth is 98.1%.
On the same count and under the same terms, the value for `Cc1ccc(F)cc1N/C=c1\s/c(=C(\C#N)C(=O)Nc2ccccc2)n(-c2ccccc2)c1=O` was 105%; that for `CC1(c2ccccc2)NC(=O)N(CC(=O)Nc2ccc(C(=O)/C=C/c3ccccc3)cc2)C1=O` (stereo unspecified) was 32.4%; that for `COc1ccc(N2N=C(c3ccc4c(c3)OCCO4)CC2c2cccc(NC(=O)CCCNS(=O)(=O)c3ccc(F)cc3)c2)cc1` (stereo unspecified) was 95.2%.
On the same count and under the same terms, as for `Cc1ccc(S(=O)(=O)c2nc(-c3ccccc3)oc2S(=O)(=O)CC(=O)N2CCCC2)cc1`, the figure is -68.1% (active); as for `Cn1cc(/C=N/Nc2cccc(Cl)n2)c2ccccc21`, 65.9%.
The same measure, in the same setting: the value for `CN(C)c1ccc(/C=C/C(=O)c2ccc(NC(=O)CN3C(=O)NC(C)(c4ccccc4)C3=O)cc2)cc1` (stereo unspecified) was 74.5%; that for `O=C1N/C(=N\c2nccs2)S/C1=C\c1cccs1` was 30%; that for `O=C(c1ccc(O)cc1)C1[C@H](c2ccccc2Br)[C@@H](c2ccccc2)NC12C(=O)Nc1ccc(Cl)cc12` (stereo partly specified) was -0.351% (active).

In another assay the test system is MCF7 breast. The description is as above. The settings on record: 10 µM.
Take `Nc1nc(Nc2ccc(Cl)cc2)n(Cc2cccc(Br)c2)n1`: the growth was -31.6% (active).
On the same count and under the same terms, as for `COc1ccc(N(C)c2cc(C#N)nc3ccccc23)cc1N`, the figure is 9.87% (active).
Regarding `CCOc1ccc(Nc2nc3ccccc3nc2Nc2ccc(OCC)cc2)cc1`, the growth was 32.9%.
On the same count and under the same terms, as for `NS(=O)(=O)c1ccc(NC(=O)CSc2ccc(-c3ccccc3)nn2)c(Br)c1`, the figure is 79%; as for `COc1ccc(OC)c(/C=N/NC(=O)c2ccc3nc(-c4ccc(Cl)cc4)[nH]c3c2)c1`, 51.9%.
Still for that read-out and setting: as for `N#Cc1c(NC(=O)c2ccc(C(F)(F)F)cc2)sc2c1CCC(=O)C2`, the figure is -16.9% (active).
The same measure, in the same setting: as for `COc1ccc(-c2cc(-c3cc(C(=O)c4ccc(Br)cc4)n4ccc(C)cc34)nc(N)c2C#N)cc1`, the figure is 79.1%; as for `CN1C(=O)N(C)C2SC(N/N=C/c3cccs3)=NC21` (stereo unspecified), 13.3%; as for `CN1CCN(Cc2ccc(NC(=O)c3cncc(C#Cc4cnc5ccc(N[C@@H]6CCOC6)nn45)c3)cc2C(F)(F)F)CC1`, -88.1% (active).
Turning to `COc1cc(C2CC(c3ccc(C)cc3)=Nc3c(N)nc(N)nc3N2)ccc1Oc1nc(Nc2ccc(F)cc2)nc(N(C)C)n1` (stereo unspecified), the growth was 5.19% (active).
On the same count and under the same terms, the value for `CC1=C2C(=C[C@@](C)(CO)[C@@H]2O)/C(=N\N)[C@](C)(O)C12CC2` was -6.87% (active); that for `Cc1ccc(NCC(=O)Nn2c(COc3ccccc3)nc3ccccc3c2=O)cc1` was 82%; that for `CN1C(=O)/C(=C/c2nccs2)SC1=S` was 38.2%.
Same read-out and setting: the value for `Cc1ccc2nc(-c3ccc(-c4nnc(SCC(=O)Nc5ccc(Cl)cc5)o4)cc3)[nH]c2c1` was -16.1% (active); that for `O=C1Nc2cc(Cl)ccc2/C1=C/c1cccc(OCc2ccccc2)c1` was 2.6% (active).
Take `CCOc1ccc(/C=N/NC(=O)Cn2nc(Cc3ccccc3)c3onc(C)c3c2=O)cc1`: the growth was 28.3%.
Same read-out and setting: the value for `O=C(CSc1nnc(-c2c[nH]c3ccccc23)n1-c1ccccc1)Nc1ccc(C(=O)/C=C/c2ccc(Cl)cc2)cc1` was 6.09% (active); that for `Oc1ccc(/C=C2\CCCc3cc4ccc(O)cc4[o+]c32)c(O)c1` was 10.8%; that for `CCCSc1nc(NC2CC2)c(C#N)c(-c2ccc(OC)cc2)n1` was 103%.
`COc1ccc(/C=C/C(=O)c2ccc(NC(=O)CN3C(=O)NC(C)(c4ccccc4)C3=O)cc2)cc1` (stereo unspecified): the growth was 4.86% (active).
Still for that read-out and setting: as for `Brc1ccc(/C=N/Nc2ncnc3sc4c(c23)CCN(Cc2ccccc2)C4)cc1`, the figure is 42.8%.
The same measure, in the same setting: as for `CC1(c2ccccc2)NC(=O)N(CC(=O)Nc2ccc(C(=O)/C=C/C=C/c3ccccc3)cc2)C1=O` (stereo unspecified), the figure is 3.54% (active); as for `O=C(c1ccc(Cl)cc1)C1[C@H](c2ccccc2Br)[C@@H](c2ccccc2)NC12C(=O)Nc1ccc(Cl)cc12` (stereo partly specified), 0.103% (active); as for `COc1ccc2nc(Cl)c(-c3cc(-c4ccccc4)nc(=S)[nH]3)cc2c1`, 65%.
Still for that read-out and setting: the value for `CC(=O)Oc1ccccc1C(=O)Oc1ccc(C(=O)/C=C/c2ccncc2)cc1` was 0.657% (active).
With `c1ccc(C(=C(c2ccc(OCCN3CCCCC3)cc2)c2ccc(OCCN3CCCCC3)cc2)C2CCCC2)cc1`, the growth was -71.1% (active).
On to `CCCCSc1nc(Nc2ccc(/C(C)=N/NC(N)=S)cc2)c(C#N)c(-c2ccc(OC)cc2)n1`, for which the growth is 49.2%.
The same measure, in the same setting: as for `COc1ccc(C(=O)Nc2ccc(-c3ccc4c(c3)NC(=O)/C4=C\c3ccc[nH]3)cc2)cc1`, the figure is -31.9% (active); as for `COc1cccc(/C=C2\N=C(C)N(CCc3ccc(S(N)(=O)=O)cc3)C2=O)c1`, 95.2%.
Still for that read-out and setting: the value for `COc1ccc(-c2nc(-c3ccccc3)c(-c3ccccc3)n2-c2ccc(S(=O)(=O)Nc3ncccn3)cc2)cc1OC` was 71.2%; that for `Cc1ccc(F)cc1N/C=c1\s/c(=C(\C#N)C(=O)Nc2ccccc2)n(-c2ccccc2)c1=O` was 38.8%.
`CC1(c2ccccc2)NC(=O)N(CC(=O)Nc2ccc(C(=O)/C=C/c3ccccc3)cc2)C1=O` (stereo unspecified): the growth was -19.6% (active).
Still for that read-out and setting: the value for `COc1ccc(N2N=C(c3ccc4c(c3)OCCO4)CC2c2cccc(NC(=O)CCCNS(=O)(=O)c3ccc(F)cc3)c2)cc1` (stereo unspecified) was 60.7%; that for `Cc1ccc(S(=O)(=O)c2nc(-c3ccccc3)oc2S(=O)(=O)CC(=O)N2CCCC2)cc1` was -40.7% (active); that for `Cn1cc(/C=N/Nc2cccc(Cl)n2)c2ccccc21` was 35.9%.
Still for that read-out and setting: the value for `CN(C)c1ccc(/C=C/C(=O)c2ccc(NC(=O)CN3C(=O)NC(C)(c4ccccc4)C3=O)cc2)cc1` (stereo unspecified) was 11.8%; that for `O=C1N/C(=N\c2nccs2)S/C1=C\c1cccs1` was 15.4%; that for `O=C(c1ccc(O)cc1)C1[C@H](c2ccccc2Br)[C@@H](c2ccccc2)NC12C(=O)Nc1ccc(Cl)cc12` (stereo partly specified) was -17.2% (active).
